High-throughput results from PubChem BioAssay.
Rows were chosen to be rich in hits. Some 6.8% of all compounds tested hit in one or more screens of this group.
MCF10A rerep: A quantitative high throughput screen for small molecules that induce DNA re-replication in MCF 10a normal breast cells; MCF 10A DNA re-replication, Hoechst nuclear intensity, 48 h; Potency, µM (titrated, usually from 46.1 µM), most hits filed as activators; 350,000 tested, 2.9% active; AID 624296, 2012; also: nearly all actives have a fitted effect of over 50% in size
KB-V1 MDR tox: qHTS assay for MDR1-selective chemotherapeutics: Primary screen using the drug-selected MDR subline cells KB-V1 | Potency, µM (series often up to 46.1 µM), usual class: cytotoxic | 400,000 tested, 3.4% active | KB-V1 MDR cells viability, CellTiter-Glo, 72 h | AID 1347076, 2019; also: nearly all actives have a fitted effect of over 60% in size
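KB-V1, DMEM (no phenol red) + 10% FBS; cpd pin-transferred, titration series; 72 h, 37 degrees C; CellTiter-Glo, luminescence. Data normalized, curve-fit.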
PINK1 expr mod: A Quantitative High throughput Screen to Identify Chemical Modulators of PINK1 Expression | Potency, µM (doses to about 76.6 µM), hits mostly activators | 410,000 tested, 0.2% active | PINK1 immunofluorescence, high-content cytometry, 24 h; active = well fitted activation curve with a large enough effect; inconclusive = small, poorly fitted or top-dose-only effect; cell line not stated here; also: nearly all actives have a fitted effect of over 65% in size
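PINK1 protein level read as immunofluorescence by microplate cytometer in a fixed, stained stable cell line after 24 h exposure to five compound concentrations, with CCCP as control.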
KB-3-1 tox: qHTS assay for MDR1-selective chemotherapeutics: Primary screen using the parental adenocarcinoma cell KB-3-1 | KB-3-1 viability, CellTiter-Glo ATP luminescence, 72 h | Potency, µM (top dose mostly 46.1 µM), hits mostly cytotoxic | 400,000 tested, 1.4% active | AID 1347075, 2019; also: nearly all actives have a fitted effect of over 60% in size
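Using CellTiter-Glo luminescence, growth of non-resistant KB-3-1 adenocarcinoma cells is assessed 72 h after pin-tool compound addition at 37 °C. Normalized responses across the concentration series yield fitted curves.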
SW480 rereplic: A quantitative high throughput screen for small molecules that induce DNA re-replication in SW480 colon adenocarcinoma cells | Potency, µM (titrated, usually from 46.1 µM), hits mostly activators | 340,000 tested, 1.8% active | SW480 DNA re-replication, Hoechst DNA content imaging, 48 h; also: nearly all actives have a fitted effect of over 55% in size
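Image-based read-out: total Hoechst fluorescence of nuclei (405 nm excitation, 500-530 nm emission), with hits raising the fraction of high-intensity nuclei. SW480 colon cells incubated 48 hr with compounds at 37 C.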
TSG101-PTAP inh: qHTS Assay for Iinhibitors of HIV-1 Budding by Blocking the Interaction of PTAP/TSG101 | Potency, µM (doses to about 115 µM), actives largely listed as inhibitors | Fluorescence polarization, FITC-PTAP peptide / Tsg101 binding | 340,000 tested, under 10 active | Tumor susceptibility gene 101 protein (Homo sapiens), Q99816 | AID 493005, 2010; active = well fitted inhibition curve with a large enough effect in the main read-out, with a control signal flat, not every such curve was filed as active; inconclusive = small, poorly fitted or top-dose-only effect, or effect the other way, or a change in a side signal; inactive = no such curve, though single readings can be large or run the other way
Target sequence (Q99816 whole entry, looked up): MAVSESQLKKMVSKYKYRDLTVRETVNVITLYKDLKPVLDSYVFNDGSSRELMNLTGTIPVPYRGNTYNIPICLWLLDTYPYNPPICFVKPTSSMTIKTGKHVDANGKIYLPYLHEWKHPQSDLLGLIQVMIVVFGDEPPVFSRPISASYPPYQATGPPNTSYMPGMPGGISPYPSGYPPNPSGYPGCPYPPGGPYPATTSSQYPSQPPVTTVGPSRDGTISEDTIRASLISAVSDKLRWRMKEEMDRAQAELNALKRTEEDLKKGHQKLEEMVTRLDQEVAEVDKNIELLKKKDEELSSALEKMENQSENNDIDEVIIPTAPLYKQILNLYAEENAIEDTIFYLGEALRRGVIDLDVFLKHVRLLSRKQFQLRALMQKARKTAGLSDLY
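FP read-out: FITC-PTAP peptide, 50 nM final, binding Tsg101 binding domain, 10 uM final; 20 min, r.t.; 10 mM HEPES pH 7.5, 0.15 M NaCl, 0.01% Tween 20, 3 mM EDTA, 0.1 mM TCEP.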
Each line names hits and unclear results; the compound was inactive in the other large screens. Unless noted, calls follow the shape of the dose curve; as a rule, active = well fitted curve in the direction sought with a large enough effect; inconclusive = small, poorly fitted or top-dose-only effect, or another doubt; inactive = no such curve, though single readings can be large; an effect the other way counts as inactive or inconclusive.

CN(C)c1ccc(-c2noc(C3CCN(S(=O)(=O)c4ccc(C(=O)O)cc4)CC3)n2)cc1	KB-3-1 tox inconclusive
CC1Sc2n(c3ccccc3[n+]2C)N=C1c1ccccc1 (stereo unspecified)	KB-3-1 tox 7.3µM
CCOC(=O)C1CCN(Cc2nc3ccccc3c(=O)n2-c2ccc(F)cc2)CC1	KB-V1 MDR tox 4.1µM
O=C(NCC(c1cccs1)N1CCOCC1)c1cc(S(=O)(=O)N2CCOCC2)ccc1F (stereo unspecified)	SW480 rereplic 3.26µM
O=C(NCC(c1cccs1)N1CCOCC1)c1cc([N+](=O)[O-])cc([N+](=O)[O-])c1 (stereo unspecified)	KB-V1 MDR tox 23.1µM
O=C(N/N=C/c1cccs1)c1cc(-c2cccc3ccccc23)n[nH]1	MCF10A rerep 23µM, KB-V1 MDR tox inconclusive, KB-3-1 tox inconclusive, SW480 rereplic inconclusive
CCOC(=O)C1=C(O)/C(=C/c2ccc(OCC(=O)O)c(OC)c2)SC1=Nc1ccc(OCC)cc1	none
CCCC(c1nnnn1CS(=O)(=O)c1ccc(C)cc1)N1CCN(c2ccccc2)CC1 (stereo unspecified)	KB-V1 MDR tox inconclusive
Cn1c(C(=O)OC(C(=O)NC2CCCC2)c2cccnc2)cc2sccc21 (stereo unspecified)	MCF10A rerep 10.3µM, KB-V1 MDR tox inconclusive, SW480 rereplic inconclusive
CCOC(=O)c1sc2ncnc(NCC(c3cccs3)N(C)C)c2c1C (stereo unspecified)	KB-V1 MDR tox 21µM
COc1ccc(-c2noc(C)c2-c2ccc3ccccc3n2)c(O)c1	MCF10A rerep inconclusive, KB-V1 MDR tox inconclusive, KB-3-1 tox inconclusive, SW480 rereplic 4.61µM
CC(=O)C1=NN(c2ccccc2)C(c2cccs2)N1c1ccc(N(C)C)cc1 (stereo unspecified)	MCF10A rerep inconclusive, KB-3-1 tox inconclusive, SW480 rereplic inconclusive
CC(=O)Nc1ccc(NC(=O)CN(c2ccc([N+](=O)[O-])cc2)S(=O)(=O)c2ccccc2)cc1	none
Cc1ccc(NC(=O)Nc2ccccc2)cc1[N+](=O)[O-]	KB-V1 MDR tox inconclusive
Cc1ccc(NC(=S)NC(=O)c2ccc(F)cc2)cc1S(=O)(=O)Nc1cccc(Cl)c1	MCF10A rerep 2.6µM, KB-V1 MDR tox 7.3µM, PINK1 expr mod inconclusive, KB-3-1 tox 5.2µM, SW480 rereplic 3.7µM
Cc1onc(-c2ccccc2Cl)c1C(=O)N[C@H]1C(=O)N2[C@H]1SC(C)(C)[C@H]2C(=O)O	none (no result: KB-V1 MDR tox, PINK1 expr mod, KB-3-1 tox, TSG101-PTAP inh)
CCOc1ccccc1NS(=O)(=O)c1c(-c2ccc(C)cc2)csc1C(=O)OC	KB-3-1 tox inconclusive (no result: MCF10A rerep, SW480 rereplic, TSG101-PTAP inh)
CCCCCCSc1ccc(-c2nc3ccc(Cl)cn3c2NCCCC)cc1OC	MCF10A rerep inconclusive
CC(=O)N1CCC[C@@]2(CCN(C(=O)Nc3cccc(C#N)c3)C2)C1	none (no result: MCF10A rerep, KB-V1 MDR tox, KB-3-1 tox, SW480 rereplic, TSG101-PTAP inh)
Cc1ccc(C)c(N(C(=O)Cn2nnc(-c3cccs3)n2)C(C(=O)NC2CCCC2)c2ccncc2)c1 (stereo unspecified)	none
Cc1onc(-c2ccccc2)c1C(=O)N/N=C/C(Br)=C/c1ccccc1	MCF10A rerep inconclusive, KB-V1 MDR tox 15µM, KB-3-1 tox inconclusive, SW480 rereplic 0.23µM
O=[N+]([O-])c1ccc(-c2ccc(/C=N/O)o2)cc1	none
Cc1ccc(S(=O)(=O)N2CCN(c3ccnc(-c4cccs4)n3)CC2)cc1	none (no result: MCF10A rerep, KB-V1 MDR tox, KB-3-1 tox, SW480 rereplic, TSG101-PTAP inh)
